For assay [1], the target named is Sphingosine kinase 1 (Homo sapiens) (UniProt Q9NYA1). The settings on record: at 1 µM.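 Also: mean SPHK1 inhibition value reported from the GSK PKIS kinase panel screen.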
Assay [2] concerns the target T1, Sphingosine kinase 2 (Homo sapiens) (UniProt Q9NRA0).
T1 sequence (whole entry): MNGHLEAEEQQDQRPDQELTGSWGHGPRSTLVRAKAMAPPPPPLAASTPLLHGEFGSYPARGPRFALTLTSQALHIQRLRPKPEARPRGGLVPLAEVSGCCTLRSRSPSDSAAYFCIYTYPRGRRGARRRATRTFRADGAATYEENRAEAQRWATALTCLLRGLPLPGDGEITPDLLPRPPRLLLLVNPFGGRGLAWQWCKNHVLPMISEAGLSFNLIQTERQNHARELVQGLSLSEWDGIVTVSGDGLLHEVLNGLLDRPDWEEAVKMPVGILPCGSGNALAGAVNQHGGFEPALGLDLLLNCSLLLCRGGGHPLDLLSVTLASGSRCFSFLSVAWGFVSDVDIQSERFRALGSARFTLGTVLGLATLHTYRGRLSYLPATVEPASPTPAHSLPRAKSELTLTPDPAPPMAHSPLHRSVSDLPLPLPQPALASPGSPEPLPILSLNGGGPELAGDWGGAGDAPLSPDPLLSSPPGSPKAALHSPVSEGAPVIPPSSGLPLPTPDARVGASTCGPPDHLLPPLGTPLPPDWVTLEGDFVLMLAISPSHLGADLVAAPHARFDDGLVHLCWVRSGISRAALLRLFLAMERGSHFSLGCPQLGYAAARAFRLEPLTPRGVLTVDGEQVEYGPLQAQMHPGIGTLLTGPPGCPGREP
The conditions noted are these: at 0.1 µM.

In assay [3] the target is T1, Sphingosine kinase 2 (Homo sapiens). The conditions noted are these: at 1 µM.
Assay [4] addresses Casein kinase II subunit alpha (Homo sapiens) (UniProt P68400). The settings on record: at 0.1 µM.
Assay [5] has the same target. The settings on record: at 1 µM.
Assay [6] deals with T2, Inhibitor of nuclear factor kappa-B kinase subunit beta (Homo sapiens) (UniProt O14920).
T2 sequence (whole entry): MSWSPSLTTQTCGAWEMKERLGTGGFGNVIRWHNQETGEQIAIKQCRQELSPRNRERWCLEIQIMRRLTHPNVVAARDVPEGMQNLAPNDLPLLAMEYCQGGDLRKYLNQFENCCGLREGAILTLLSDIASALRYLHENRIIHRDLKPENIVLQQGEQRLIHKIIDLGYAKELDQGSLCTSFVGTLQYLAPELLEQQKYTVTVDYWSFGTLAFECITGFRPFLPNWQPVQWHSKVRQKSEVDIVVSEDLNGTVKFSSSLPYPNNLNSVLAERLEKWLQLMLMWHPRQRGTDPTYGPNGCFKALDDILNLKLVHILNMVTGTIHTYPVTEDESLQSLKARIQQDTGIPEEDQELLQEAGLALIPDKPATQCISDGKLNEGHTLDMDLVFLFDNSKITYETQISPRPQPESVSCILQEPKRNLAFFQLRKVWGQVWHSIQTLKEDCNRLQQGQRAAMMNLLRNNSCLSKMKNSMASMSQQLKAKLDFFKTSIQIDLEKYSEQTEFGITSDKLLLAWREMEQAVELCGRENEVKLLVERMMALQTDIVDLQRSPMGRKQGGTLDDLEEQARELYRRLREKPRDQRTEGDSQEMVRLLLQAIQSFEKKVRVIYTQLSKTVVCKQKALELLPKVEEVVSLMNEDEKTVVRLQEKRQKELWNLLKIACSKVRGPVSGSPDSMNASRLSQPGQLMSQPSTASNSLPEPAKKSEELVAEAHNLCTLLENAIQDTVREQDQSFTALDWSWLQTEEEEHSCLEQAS
The conditions noted are these: at 0.1 µM.

Assay [7] deals with T2, Inhibitor of nuclear factor kappa-B kinase subunit beta (Homo sapiens). The conditions noted are these: at 1 µM.
The target in assay [8] is T3, Inhibitor of nuclear factor kappa-B kinase subunit epsilon (Homo sapiens) (UniProt Q14164).
T3 sequence (whole entry): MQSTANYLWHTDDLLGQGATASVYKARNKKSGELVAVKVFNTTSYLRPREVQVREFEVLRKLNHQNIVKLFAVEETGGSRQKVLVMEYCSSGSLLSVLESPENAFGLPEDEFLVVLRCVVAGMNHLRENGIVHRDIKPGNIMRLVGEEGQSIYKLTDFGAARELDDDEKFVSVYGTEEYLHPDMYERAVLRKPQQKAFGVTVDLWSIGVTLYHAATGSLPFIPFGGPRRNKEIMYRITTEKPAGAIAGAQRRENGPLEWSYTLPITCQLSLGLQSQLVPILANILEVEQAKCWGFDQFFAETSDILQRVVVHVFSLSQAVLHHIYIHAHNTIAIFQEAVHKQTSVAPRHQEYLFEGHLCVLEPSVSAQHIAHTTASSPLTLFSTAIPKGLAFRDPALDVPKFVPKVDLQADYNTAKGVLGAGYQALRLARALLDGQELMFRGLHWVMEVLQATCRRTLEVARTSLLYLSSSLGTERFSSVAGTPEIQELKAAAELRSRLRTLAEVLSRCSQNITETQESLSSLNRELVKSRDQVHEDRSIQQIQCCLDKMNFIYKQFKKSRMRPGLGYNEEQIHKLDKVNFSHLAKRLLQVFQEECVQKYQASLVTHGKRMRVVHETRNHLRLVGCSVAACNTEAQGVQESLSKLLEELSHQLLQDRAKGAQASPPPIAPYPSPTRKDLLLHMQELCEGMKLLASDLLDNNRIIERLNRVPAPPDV
The settings on record: at 0.1 µM.

Assay [9] deals with T3, Inhibitor of nuclear factor kappa-B kinase subunit epsilon (Homo sapiens). The conditions noted are these: at 1 µM.
For assay [10], the target named is T4, Serine/threonine-protein kinase Nek1 (Homo sapiens) (UniProt Q96PY6).
T4 sequence (whole entry): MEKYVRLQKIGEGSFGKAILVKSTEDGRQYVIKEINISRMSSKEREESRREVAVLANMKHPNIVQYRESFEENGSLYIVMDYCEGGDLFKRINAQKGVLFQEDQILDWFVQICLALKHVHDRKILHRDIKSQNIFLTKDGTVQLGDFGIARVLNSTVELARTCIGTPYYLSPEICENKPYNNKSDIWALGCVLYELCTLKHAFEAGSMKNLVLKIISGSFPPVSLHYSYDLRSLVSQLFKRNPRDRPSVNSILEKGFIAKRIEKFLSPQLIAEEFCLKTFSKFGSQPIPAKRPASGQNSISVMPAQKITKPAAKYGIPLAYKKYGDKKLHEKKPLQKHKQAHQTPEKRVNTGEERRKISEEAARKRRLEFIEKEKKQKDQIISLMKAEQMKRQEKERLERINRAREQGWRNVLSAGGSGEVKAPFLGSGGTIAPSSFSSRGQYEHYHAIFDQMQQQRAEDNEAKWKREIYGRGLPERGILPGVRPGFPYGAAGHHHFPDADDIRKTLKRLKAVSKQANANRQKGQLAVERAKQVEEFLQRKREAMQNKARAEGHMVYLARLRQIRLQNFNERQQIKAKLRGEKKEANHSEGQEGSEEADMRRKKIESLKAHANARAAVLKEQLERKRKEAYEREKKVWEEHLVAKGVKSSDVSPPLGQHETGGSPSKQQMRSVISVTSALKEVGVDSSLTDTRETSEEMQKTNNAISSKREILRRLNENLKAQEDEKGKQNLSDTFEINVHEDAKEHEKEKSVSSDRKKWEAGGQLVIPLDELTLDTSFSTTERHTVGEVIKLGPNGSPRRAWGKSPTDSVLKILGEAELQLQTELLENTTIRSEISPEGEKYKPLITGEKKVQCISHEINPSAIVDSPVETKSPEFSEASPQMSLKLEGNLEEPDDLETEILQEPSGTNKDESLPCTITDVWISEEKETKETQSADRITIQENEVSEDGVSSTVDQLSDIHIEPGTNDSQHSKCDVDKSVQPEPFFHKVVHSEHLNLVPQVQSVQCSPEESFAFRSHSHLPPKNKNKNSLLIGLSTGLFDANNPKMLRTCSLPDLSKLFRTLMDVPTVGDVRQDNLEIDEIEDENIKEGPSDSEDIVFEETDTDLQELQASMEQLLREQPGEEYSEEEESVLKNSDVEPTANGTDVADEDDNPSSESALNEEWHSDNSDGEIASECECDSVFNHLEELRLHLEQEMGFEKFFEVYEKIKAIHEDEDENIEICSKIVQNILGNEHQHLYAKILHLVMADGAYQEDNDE
The conditions noted are these: at 0.1 µM.

For assay [11], the target named is T4, Serine/threonine-protein kinase Nek1 (Homo sapiens). The conditions noted are these: at 1 µM.
Assay [12] deals with T5, Serine/threonine-protein kinase Nek2 (Homo sapiens) (UniProt P51955).
T5 sequence (whole entry): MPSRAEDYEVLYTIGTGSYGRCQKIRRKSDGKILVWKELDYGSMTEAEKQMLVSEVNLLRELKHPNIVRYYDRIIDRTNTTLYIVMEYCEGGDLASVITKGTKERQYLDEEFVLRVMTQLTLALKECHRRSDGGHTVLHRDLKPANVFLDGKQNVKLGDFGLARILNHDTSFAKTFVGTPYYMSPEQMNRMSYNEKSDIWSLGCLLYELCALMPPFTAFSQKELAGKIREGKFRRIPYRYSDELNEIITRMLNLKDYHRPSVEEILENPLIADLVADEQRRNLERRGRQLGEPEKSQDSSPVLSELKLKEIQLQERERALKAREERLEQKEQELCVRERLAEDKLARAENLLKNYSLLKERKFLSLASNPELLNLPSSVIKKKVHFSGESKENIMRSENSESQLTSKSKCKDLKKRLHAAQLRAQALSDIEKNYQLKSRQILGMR
The conditions noted are these: at 0.1 µM.

The target of assay [13] is T5, Serine/threonine-protein kinase Nek2 (Homo sapiens). The conditions noted are these: at 1 µM.
The target of assay [14] is Serine/threonine-protein kinase Nek6 (Homo sapiens) (UniProt Q9HC98). The conditions noted are these: at 0.1 µM.
For assay [15] the target is unchanged. The conditions noted are these: at 1 µM.
Assay [16] has as its target Serine/threonine-protein kinase Nek7 (Homo sapiens) (UniProt Q8TDX7). The settings on record: at 0.1 µM.
Assay [17] has the same target. The settings on record: at 1 µM.
Assay [18] concerns the target T6, Serine/threonine-protein kinase Nek9 (Homo sapiens) (UniProt Q8TD19).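 Also: reported value is the mean percent inhibition of NEK9.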
T6 sequence (whole entry): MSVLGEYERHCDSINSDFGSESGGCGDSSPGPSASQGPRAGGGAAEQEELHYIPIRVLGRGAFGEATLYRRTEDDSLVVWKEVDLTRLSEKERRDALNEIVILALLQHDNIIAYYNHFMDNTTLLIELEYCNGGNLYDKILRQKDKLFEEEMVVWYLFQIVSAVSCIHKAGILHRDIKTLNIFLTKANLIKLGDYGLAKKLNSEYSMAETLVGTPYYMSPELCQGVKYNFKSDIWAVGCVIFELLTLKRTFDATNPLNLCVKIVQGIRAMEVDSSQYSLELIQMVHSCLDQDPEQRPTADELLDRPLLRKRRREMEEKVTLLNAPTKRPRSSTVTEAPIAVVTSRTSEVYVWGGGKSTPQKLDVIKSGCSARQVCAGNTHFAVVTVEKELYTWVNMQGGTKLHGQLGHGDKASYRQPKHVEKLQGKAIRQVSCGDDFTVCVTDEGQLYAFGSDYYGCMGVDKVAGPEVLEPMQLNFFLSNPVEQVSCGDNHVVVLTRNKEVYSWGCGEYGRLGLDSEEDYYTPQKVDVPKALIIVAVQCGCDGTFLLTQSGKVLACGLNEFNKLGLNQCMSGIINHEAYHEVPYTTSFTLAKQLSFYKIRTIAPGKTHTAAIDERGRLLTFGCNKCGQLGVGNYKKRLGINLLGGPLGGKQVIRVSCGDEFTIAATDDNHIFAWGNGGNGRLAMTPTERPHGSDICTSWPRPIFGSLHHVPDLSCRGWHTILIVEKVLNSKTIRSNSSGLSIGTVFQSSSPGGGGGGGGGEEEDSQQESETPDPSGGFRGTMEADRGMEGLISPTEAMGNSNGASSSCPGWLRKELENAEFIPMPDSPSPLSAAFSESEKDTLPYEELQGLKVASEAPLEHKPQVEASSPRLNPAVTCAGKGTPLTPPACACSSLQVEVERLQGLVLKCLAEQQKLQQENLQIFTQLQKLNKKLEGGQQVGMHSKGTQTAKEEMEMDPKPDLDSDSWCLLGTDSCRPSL
The settings on record: at 0.1 µM.

Serine/threonine-protein kinase Nek6 (Homo sapiens), sequence (Q9HC98 whole entry): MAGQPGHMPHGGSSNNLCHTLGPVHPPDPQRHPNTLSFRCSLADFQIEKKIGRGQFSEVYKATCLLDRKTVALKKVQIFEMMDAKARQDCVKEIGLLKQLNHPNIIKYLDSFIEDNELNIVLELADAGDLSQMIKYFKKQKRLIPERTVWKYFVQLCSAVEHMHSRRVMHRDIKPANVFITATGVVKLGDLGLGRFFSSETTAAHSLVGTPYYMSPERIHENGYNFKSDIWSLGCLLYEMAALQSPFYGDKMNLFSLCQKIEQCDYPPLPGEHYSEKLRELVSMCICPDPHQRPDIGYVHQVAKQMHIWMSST
Serine/threonine-protein kinase Nek7 (Homo sapiens), sequence (Q8TDX7 whole entry, looked up): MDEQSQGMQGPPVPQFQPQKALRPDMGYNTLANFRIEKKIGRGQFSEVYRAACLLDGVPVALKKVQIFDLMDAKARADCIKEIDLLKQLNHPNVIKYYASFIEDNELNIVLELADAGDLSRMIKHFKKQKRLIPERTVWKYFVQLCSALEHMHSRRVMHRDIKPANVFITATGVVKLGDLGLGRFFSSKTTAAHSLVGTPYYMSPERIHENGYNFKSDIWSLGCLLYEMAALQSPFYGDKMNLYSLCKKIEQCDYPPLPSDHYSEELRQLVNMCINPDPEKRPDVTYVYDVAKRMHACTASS
Casein kinase II subunit alpha (Homo sapiens), sequence (P68400 whole entry, looked up): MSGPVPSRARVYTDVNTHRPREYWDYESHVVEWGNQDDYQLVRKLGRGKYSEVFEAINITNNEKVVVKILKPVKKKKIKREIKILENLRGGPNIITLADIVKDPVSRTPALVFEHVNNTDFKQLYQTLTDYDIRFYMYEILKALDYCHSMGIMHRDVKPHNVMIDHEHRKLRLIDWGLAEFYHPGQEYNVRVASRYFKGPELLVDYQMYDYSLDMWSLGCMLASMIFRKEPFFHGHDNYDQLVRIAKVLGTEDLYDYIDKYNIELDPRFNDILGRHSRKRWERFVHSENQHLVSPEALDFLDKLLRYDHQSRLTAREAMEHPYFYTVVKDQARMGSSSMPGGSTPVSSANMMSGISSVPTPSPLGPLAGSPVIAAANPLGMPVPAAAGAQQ
Sphingosine kinase 1 (Homo sapiens), sequence (Q9NYA1 whole entry): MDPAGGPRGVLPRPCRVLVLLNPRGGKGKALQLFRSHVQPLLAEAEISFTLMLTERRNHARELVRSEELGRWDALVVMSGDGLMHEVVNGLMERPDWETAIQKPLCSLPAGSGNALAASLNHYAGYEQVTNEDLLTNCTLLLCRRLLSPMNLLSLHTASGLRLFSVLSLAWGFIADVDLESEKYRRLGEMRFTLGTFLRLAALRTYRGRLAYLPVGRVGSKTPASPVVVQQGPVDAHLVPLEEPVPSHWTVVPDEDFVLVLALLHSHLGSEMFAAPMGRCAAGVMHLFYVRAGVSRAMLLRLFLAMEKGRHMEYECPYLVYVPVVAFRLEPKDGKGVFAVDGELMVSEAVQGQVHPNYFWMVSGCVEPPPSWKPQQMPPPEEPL

As to `NC(=O)c1cc(-c2ccncc2)cc(-c2ccccc2)c1N`, the inhibition (as a rule, the relative decrease from the control value, in per cent) in [1] was 1.79%; in assay [2] it was -0.11%; in assay [3], -1.58%; in assay [4], 2.36%; in assay [5], 2.75%; in assay [6], 9.18%. Moreover, the inhibition in assay [7] was determined as 27.5%; in assay [8], 6.3%; in assay [9], 14.9%; in assay [10], 3.64%; in [11] it was 3.27%; in assay [12], 6.42%. For the same compound, the inhibition in assay [13] was 6.13%; in assay [14], 2.63%; in assay [15], -0.35%; in assay [16] it was 4.53%; in assay [17], 3.98%; in assay [18] it was 9.48%.

(Values after ChEMBL document CHEMBL1961873, “Compounds: GSK PKIS; Assays: Nanosyn kinase panel” (2012).)
